# Most compounds without a hit are left out; they make up all but 1.4% or so of the library.
# APOBEC3G inh = APOBEC3G DNA deaminase inhibitors, primary screen, biochemical, fluorescence, single-stranded DNA substrate, uHTS | DNA dC->dU-editing enzyme APOBEC-3G (Homo sapiens), Q9HC16 | recombinant A3G, ssDNA deamination FAM/TAMRA fluorescence | inhibition, % at 20 µM | 0.28% of 330,000 active | AID 493012, 2011;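 active = inhibition of at least 40% at 20 µM, with no more than 30% in the related APOBEC3A deaminase screen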
# Target sequence (Q9HC16 whole entry, looked up): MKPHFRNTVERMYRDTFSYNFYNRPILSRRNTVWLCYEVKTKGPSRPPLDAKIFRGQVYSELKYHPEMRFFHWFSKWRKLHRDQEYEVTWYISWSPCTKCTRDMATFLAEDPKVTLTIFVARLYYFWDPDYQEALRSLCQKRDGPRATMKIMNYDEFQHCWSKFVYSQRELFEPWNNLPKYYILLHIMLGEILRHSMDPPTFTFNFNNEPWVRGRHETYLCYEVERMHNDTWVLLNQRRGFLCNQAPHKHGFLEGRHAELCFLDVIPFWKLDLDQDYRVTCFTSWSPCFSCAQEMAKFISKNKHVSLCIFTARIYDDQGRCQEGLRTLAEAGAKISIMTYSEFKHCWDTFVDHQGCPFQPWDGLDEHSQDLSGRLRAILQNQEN
# APOBEC3A inh = APOBEC3A ssDNA deaminase inhibitors, primary screen, selectivity assay for APOBEC3G inhibitor project, biochemical, FAM/TAMRA oligo cleavage fluorescence | 0.41% of 330,000 active | recombinant A3A, FAM/TAMRA ssDNA deamination fluorescence | inhibition, % at 20 µM;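 active = at least 40% inhibition at 20 µM here, with at most 30% in a related deaminase screen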
# Target sequence (P31941 whole entry, looked up): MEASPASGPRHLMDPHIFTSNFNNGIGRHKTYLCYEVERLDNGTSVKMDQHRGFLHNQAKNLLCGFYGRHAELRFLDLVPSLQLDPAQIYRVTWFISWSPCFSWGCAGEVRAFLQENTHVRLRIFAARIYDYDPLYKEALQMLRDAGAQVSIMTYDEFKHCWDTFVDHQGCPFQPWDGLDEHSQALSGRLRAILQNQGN
# VLA-4 inh = inhibition in human VLA-4 binding assay, primary screen, VLA-4 allosteric modulator project, MLPCN library, flow cytometry, VLA-4 expressing cells | AID 2557, 2010 | Integrin alpha-4 (Homo sapiens), P13612 | inhibition, % (about 7 µM as worked out from the volumes in the protocol) | 0.2% of 330,000 active | ligand binding flow cytometry; in the data active = inhibition above about 50%
# GRK2 inh = compounds blocking aptamer binding on GRK2 – biochemical, human GRK2, bead flow cytometry, HTS, primary screen. 0.59% of 330,000 active. inhibition of aptamer binding, % at 10 µM. FAM-aptamer displacement from GRK2. AID 488847, 2010;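 active = inhibition of aptamer binding above 40%, roughly 3 SD of noise, on plates passing a quality check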;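 also: median bead fluorescence of bound FAM aptamer so fluorescent compounds give negative values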
# APOBEC3A confirm = APOBEC3A deaminase inhibitors, retest, confirmation, selectivity assay for APOBEC3G inhibitor project, biochemical, single concentration, fluorescence readout | shares compounds with APOBEC3A inh | recombinant A3A, ssDNA deaminase UDG fluorescence assay | inhibition, % at 20 µM | 63% of 1,400 active | AID 493151, 2011;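 active = inhibition reaching a set limit, 80% of the first screen's cutoff, at 20 µM in any replicate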
# UDG ctr A3A = E. coli UDG inhibitors, confirmation, counter-screen for APOBEC3A inhibitor project, biochemical, single concentration, fluorescence, FAM/TAMRA oligo | shares compounds with APOBEC3A inh | UDG counterscreen, FAM/TAMRA uracil oligo fluorescence | inhibition, % at 20 µM | 1,000 tested, under 10 active; call rule not given here
# Hits are given with their value; – = inactive; · = not tested or not shown.
SMILES,APOBEC3G inh,APOBEC3A inh,VLA-4 inh,GRK2 inh,APOBEC3A confirm,UDG ctr A3A
CC1(C)Oc2ccc3ccc(=O)oc3c2-c2cnoc21,–,51,–,–,72,–
CC1(C)NC(=O)N(CC(O)CN2C(=O)NC(C)(C)C2=O)C1=O,–,–,–,–,·,·
CS(=O)(=O)c1ccc(C(=O)N2CC(=O)Nc3ccccc32)cc1,–,54,–,–,–,·
Cc1ccc(NC(=O)C2CCN(C(=O)c3cccs3)CC2)c(C)c1,–,44,–,–,67,–
CCOc1cc(N2CCOCC2)c(OCC)cc1NC(=O)c1nc2nc(C)cc(C)n2n1,–,–,–,–,·,·
C=CCn1nnnc1SCC(=O)Nc1cccc(C(F)(F)F)c1,–,70,–,–,81,–
O=C(Nc1ccccc1C(=O)N1CCOCC1)c1ccc(F)cc1,–,–,–,–,·,·
C[N+]1(C2CCC3CCC2C3O)CCCC1 (stereo not drawn),–,41,–,–,67,–
CCCCc1cc(=O)oc2c(CN3CCN(C)CC3)c(O)ccc12,–,–,–,–,·,·
Cc1cccc2c(=O)cc(C)n(CC(=O)N3CCOCC3)c12,–,–,–,–,·,·
COc1ccccc1N1CCN(CC(O)COc2ccc3c(c2)OCO3)CC1 (stereo not drawn),–,–,–,–,·,·
COc1ccc(NC(=O)c2cc(-c3ccco3)nc3ccccc23)cn1,–,52,–,–,45,–
CC(C)C(Nc1ccc(S(=O)(=O)N2CCOCC2)cc1[N+](=O)[O-])C(=O)O (stereo not drawn),–,–,–,–,·,·
O=C(NC1CCCCC1)N1CCC(c2nc3ccc(Cl)cc3[nH]2)CC1,–,40,–,–,–,–
Cn1cccc1C(=O)NC(=O)COC(=O)c1ccc(O)cc1,–,–,–,–,·,·
CC1(CC(=O)N/N=C/c2cc([N+](=O)[O-])c(O)cc2O)OCCO1,–,48,–,–,49,–
CC(=O)OC1C2CCC1C([N+]1(C)CCCCC1)CC2 (stereo not drawn),–,73,–,–,73,–
CNC(=O)c1c(O)c2cccc3c2n(c1=O)CCC3,–,–,–,–,·,·
O=C(CC1(O)C(=O)Nc2cc(Cl)cc(Cl)c21)c1ccccc1O (stereo not drawn),–,65,–,–,–,–
CC(=O)/C(C[N+]1(C)CCCCC1)=N\O,–,41,–,–,82,–
CN(c1ccc(Br)cc1)S(=O)(=O)c1ccc2[nH]cc(C(=O)NCCN3CCOCC3)c(=O)c2c1,–,42,–,–,–,·
Cn1c(SCC(=O)N2CCOCC2)nnc1-c1ccccc1,–,54,–,–,–,·
O=C(NNC(=O)c1ccccc1C(=O)O)c1ccc(-c2ccccc2)cc1,–,–,–,–,·,·
CN(C)c1ccc(NC(=O)COC(=O)CCC(=O)c2ccc(F)cc2)cc1,–,–,–,–,·,·
Cc1ccc(S(=O)(=O)N(C)C)cc1NC(=O)COC(=O)COc1ccc2c(C)cc(=O)oc2c1,–,–,–,–,·,·
SMILES,APOBEC3G inh,APOBEC3A inh,VLA-4 inh,GRK2 inh,APOBEC3A confirm,UDG ctr A3A
COc1cc(/C=C/c2cc[n+](C)cc2)ccc1OCC(=O)Nc1ccccc1,–,66,–,–,79,–
COc1ccc2[nH]c(=O)c(-c3nnn(-c4ccccc4)n3)cc2c1,–,–,·,·,·,·
COc1ccc(OC)c(CN2CCN(CC(=O)Nc3ccccc3C(=O)NC3CC3)CC2)c1,–,–,–,–,·,·
O=C(NCCCn1ccnc1)C(=O)NCC(c1ccco1)N1CCN(c2ccccc2)CC1 (stereo not drawn),–,–,–,–,·,·
O=C(NC1CCCC1)C(c1ccccn1)N(C(=O)c1csnn1)c1ccc(F)cc1 (stereo not drawn),–,72,–,–,–,–
O=c1[nH]c(C2C3CC4CC(C3)CC2C4)nc2ccccc12 (stereo not drawn),–,49.0,–,–,–,–
O=C(CSc1nnnn1Cc1ccccc1)N1CCN(c2ccccc2)CC1,–,47,–,–,–,·
CN(CC(=O)O)S(=O)(=O)c1ccc2[nH]c(=O)c(=O)[nH]c2c1,–,–,–,–,·,·
CC(C)NC(=O)N1c2ccccc2Sc2ccccc21,–,–,–,–,·,·
CS(=O)(=O)c1nc(-c2ccc(Br)cc2)n[nH]1,–,41,–,–,–,–
Cc1ccc(NC(=O)C2CCCN2C(=O)c2cccs2)c(C)c1 (stereo not drawn),–,51,–,–,59,–
CC1CCN(C(=O)CCc2ccc(S(=O)(=O)NC(C)C)cc2)CC1,–,51,–,–,–,–
CN(C)C(=O)c1ccc(NC(=O)c2cc(-c3ccco3)nc3ccccc23)cc1,–,–,–,–,·,·
O=[N+]([O-])c1ccc(CN2CCN(c3ccccc3Cl)CC2)o1,–,54,–,–,–,·
Cc1c(CC(=O)NCC(=O)N[C@H](Cc2ccccc2)C(=O)O)c(=O)oc2cc(O)ccc12,–,–,–,–,·,·
Cn1cc(/C=N/NC(=O)c2cc3cc(Br)ccc3o2)c2ccccc21,–,52,–,–,58,–
CCOC(=O)c1ccc2c(c1)n(CC)c(/C=C/N(C)c1ccccc1)[n+]2CC,–,57,–,–,79,–
CC(=O)C1C(c2ccc(Br)cc2)c2c(noc2C)CC1(C)O (stereo not drawn),–,–,–,–,·,·
CC(C)(C)c1ccc(CCC2OCC(C[N+]3(C)CCOCC3)O2)cc1 (stereo not drawn),–,45,–,–,73,–
CN(C)CC/C=C1\c2cc(Cl)ccc2Sc2cc(F)c(F)cc21,–,–,–,–,·,·
Cc1ccc(C)c(NC(=O)Cn2cc(C(=O)C3CC3)c3ccccc32)c1,–,71,–,–,62,–
O=C(NCc1ccc2c(c1)OCO2)C1CCCN1S(=O)(=O)c1ccc(F)cc1 (stereo not drawn),–,55,–,–,–,–
O=C(Nc1nc(N2C(=O)c3ccccc3C2=O)n(-c2ccccc2)n1)c1ccccc1,–,–,–,–,·,·
O=C(COc1ccccc1Cl)Nc1ccc(CN2CCOCC2)cc1,–,–,–,–,·,·
COc1cc2[nH]c(C(=O)N3CCc4ccccc4C3)cc2c(OC)c1OC,–,–,–,–,·,·
CC(C(=O)NC1(C#N)CCCCC1)N(C)CC(=O)Nc1ccc(Cl)c(Cl)c1 (stereo not drawn),–,–,–,–,·,·
CC(OC(=O)c1cccc([N+](=O)[O-])c1)C(=O)NCc1ccc2c(c1)OCO2 (stereo not drawn),–,49,–,–,–,–
CCN1C(=O)CSC1=Nc1ccc(Cl)c(Cl)c1,–,–,–,–,·,·

# Compound activity from PubChem.
